Experiment [1] can be described thus: qHTS assay to identify small molecule agonists of the estrogen receptor beta (ER-beta) signaling pathway - cell viability counter screen (AID 1259380). Further: nearly all actives have a fitted effect of over 30% in size. Further: potency means the concentration at half of the fitted maximal effect. The essentials:
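HEK293T ER-beta-UAS-bla; 2% CS-FBS; 6 hr pre-plate, 16 hr cpd at 37C/5% CO2; LiveBLAzer read first, then CellTiter-Glo 30 min RT, luminescence.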
A general note: Quantitative high-throughput screening tests each substance at several concentrations.

For experiment [2], the target named is Estrogen receptor (Homo sapiens) (UniProt P03372). Briefly: qHTS assay to identify small molecule agonists of the estrogen receptor alpha (ER-alpha) signaling pathway in the presence of an antagonist (AID 1259383; calls by dose curve; further: top concentration of the series differs between compounds; nearly all actives have a fitted effect of over 15% in size). The essentials: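 VM7Luc4E2, endog. ER-alpha + 4×ERE-luc; charcoal-stripped FBS, phenol red-free, 5 d; 24hr plating; +10.0nM ICI-182,780 (final); cpds 15 conc, 22hr, 37C/5% CO2; ONE-Glo luminescence.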

Experiment [3] in a line: qHTS assay to identify small molecule antagonists of the TGF-beta/Smad signaling pathway - cell viability counter screen (AID 1346824). Further: nearly all actives have a fitted effect of over 50% in size. Further: potency means the concentration at half of the fitted maximal effect. The essentials: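 SBE-bla HEK 293T cells were plated overnight at 37 C, then given compounds in DMSO plus TGF-beta1 (added as 0.25 ng/mL solution) for 5 hr. After the bla read, CellTiter-Glo was added to the same wells and luminescence read after 30 min at room temperature.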

Experiment [4] in a line: qHTS assay to identify small molecule agonists of the TGF-beta/Smad signaling pathway - cell viability counter screen (AID 1346829). Further: nearly all actives have a fitted effect of over 45% in size. Further: potency means the concentration at half of the fitted maximal effect. The essentials:
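HEK 293T SBE-bla line, 5 hr compound exposure at 37 C, multiplexed CellTiter-Glo viability read by luminescence.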

Experiment [5] can be described thus: qHTS assay to identify small molecule agonists of the TGF-beta/Smad signaling pathway (AID 1346859; active means well fitted activation curve with a large enough effect in the signal ratio in the repeat runs, not every such curve was filed as active; the % refers to the signal ratio; further: series mostly up to about 77 µM). The essentials: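 Reporter line: HEK 293T with stably integrated SBE-controlled beta-lactamase. Compound exposure lasts 5 hr at 37 C and 5% CO2; substrate loading follows for 2 hr at room temperature, with emission read at 460 and 530 nm.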
Experiment [6] in a line: Human pregnane X receptor (PXR) small molecule agonists, qHTS cell viability counter screen (AID 1346977). Further: nearly all actives have a fitted effect of over 50% in size. Further: potency means the concentration at half of the fitted maximal effect. The essentials: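 Cytotoxicity counter screen run in the same wells as the PXR luciferase assay, using PXR-Luc HepG2 cells in charcoal-stripped serum medium. Viability: CellTiter-Fluor fluorescence after 24hr compound treatment.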
Experiment [7] in a line: qHTS assay to identify small molecule antagonists of the estrogen receptor beta (ER-beta) signaling pathway - cell viability counter screen (AID 1259382). Further: nearly all actives have a fitted effect of over 55% in size. Further: potency means the concentration at half of the fitted maximal effect. The essentials:
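Cells: ER-beta-UAS-bla HEK293T, 2,000/well, 2% CS-FBS, 6 hr settle. Cpd + E2 (1nM final), 16 hr, 37C/5% CO2. Bla FRET substrate 2 hr RT, then CellTiter-Glo 30 min RT, luminescence.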

A short description of experiment [8]: qHTS assay to identify small molecule agonists or antagonists of the thyroid stimulating hormone receptor (TSHR) signaling pathway - wild type cell line counter screen (AID 1259384; calls by dose curve). Summed up: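 Wild-type HEK293 cells were plated 18 h at 37 C/5% CO2, pin-dosed with compound plus Ro20-1724 medium, held 30 min at room temperature, then given cAMP-d2 and anti-cAMP-cryptate; fluorescence was read after 1 h. Fifteen concentrations, triplicate.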

For experiment [9], the target named is Thyrotropin receptor (Homo sapiens) (UniProt P16473). The experiment is described as follows: qHTS assay to identify small molecule antagonists of the thyroid stimulating hormone receptor (TSHR) signaling pathway (AID 1259385; calls by dose curve; further: nearly all actives have a fitted effect of over 20% in size; further: potency means the concentration at half of the fitted maximal effect). The essentials: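 TSHR-HEK293 cells were plated and held 18 h at 37C/5% CO2, then given compound plus Ro20-1724 and stimulated with TSH at 1.5 ng/mL final. After 30 min at room temperature, cAMP was detected with cAMP-d2/anti-cAMP-cryptate (1 h) by fluorescence.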

Experiment [10] is described as follows: qHTS assay to identify small molecule agonists of the estrogen receptor alpha (ER-alpha) signaling pathway in the presence of an antagonist - cell viability counter screen (AID 1259386).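 Further: cells exposed to compounds for 22 h at 37 °C before the viability read; nearly all actives have a fitted effect of over 30% in size.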 Further: potency means the concentration at half of the fitted maximal effect. The essentials: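 VM7Luc4E2, stripped-serum pre-culture 5 d; 24hr plating; +ICI-182,780 10.0nM final; cpds 15 conc, 22hr, 37C/5% CO2; CellTiter-Fluor added at 21hr, fluorescence 1hr later.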

A short description of experiment [11]: qHTS assay to identify small molecule antagonists of the progesterone receptor (PR) signaling pathway - cell viability counter screen (AID 1346798). Further: nearly all actives have a fitted effect of over 50% in size. Further: potency means the concentration at half of the fitted maximal effect. Summed up:
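Counter screen for cytotoxicity: viability of PR-UAS-bla HEK293T cells was measured with CellTiter-Glo luminescence following 16 hr compound exposure in the presence of R5020.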

Experiment [12] is described as follows: qHTS assay to identify small molecule agonists of the progesterone receptor (PR) signaling pathway - cell viability counter screen (AID 1346799; calls by dose curve; further: nearly all actives have a fitted effect of over 45% in size; further: potency means the concentration at half of the fitted maximal effect). The essentials:
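Cells (PR-UAS-bla HEK293T) are plated at 3,000/well in 2% charcoal-stripped FBS medium, rested 6 hr, dosed and incubated 16 hr at 37C. CellTiter-Glo is then added and luminescence measured after 30 min at room temperature.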

A short description of experiment [13]: Caspase-3/7 induction in HepG2 cells by small molecules, qHTS assay (AID 1346978). Further: nearly all actives have a fitted effect of over 15% in size. Summed up: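 Wild-type HepG2 cells (2,000/well) were settled 5 h at 37 C, 5% CO2, then exposed to compounds in DMSO for 17 h. Caspase-3/7 activity was read by luminescence 30 min after adding Caspase-Glo 3/7 reagent at room temperature.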
Experiment [14] deals with Progesterone receptor (Homo sapiens) (UniProt P06401). The experiment is described as follows: qHTS assay to identify small molecule agonists of the progesterone receptor (PR) signaling pathway (AID 1346784; calls by dose curve; further: nearly all actives have a fitted effect of over 30% in size). The essentials: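 Cells (PR-UAS-bla HEK 293T, GripTite) were plated in assay medium containing 2% charcoal-stripped FBS and incubated 6 hr. Test compounds in DMSO were added for 16 hr at 37C. FRET substrate was then loaded for 2 hr at room temperature before fluorescence reading.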

Experiment [15] shares this target. The experiment is described as follows: qHTS assay to identify small molecule antagonists of the progesterone receptor (PR) signaling pathway (AID 1346795; active means well fitted inhibition curve with a large enough effect in the signal ratio in the repeat runs, not every such curve was filed as active; the % refers to the signal ratio; further: potency means the concentration at half of the fitted maximal effect). The essentials:
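Antagonist mode: compounds tested against 1 nM (final) promegestone stimulation in HEK293T cells expressing PR-UAS-bla reporter, 16 hr at 37C, 5% CO2; beta-lactamase activity detected via B/G FRET substrate after 2 hr at room temperature.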

The target in experiment [16] is Thyrotropin-releasing hormone receptor (Homo sapiens) (UniProt P34981). The experiment is described as follows: qHTS assay to identify small molecule antagonists of the thyrotropin-releasing hormone receptor (TRHR) signaling pathway (AID 1346877; active means well fitted inhibition curve with a large enough effect in the repeat runs, not every such curve was filed as active; further: series mostly up to about 51 µM). Summed up:
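Intracellular calcium fluorescence, read kinetically every second over 3 min, reports TRH-evoked signalling in HEK293 cells carrying TRHR. Test compounds were added 5 min ahead of a 1 nM TRH challenge.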

The target is the same in experiment [17]. Briefly: qHTS assay to identify small molecule agonists of the thyrotropin-releasing hormone receptor (TRHR) signaling pathway (AID 1346891; calls by dose curve;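 further: HEK293 cells expressing TRHR with calcium dye readout; series mostly up to about 58 µM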). The essentials: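 Cells: TRHR-Hek293, seeded and incubated 18 h. Dye loading: 2 h at 37 °C. Compound added from DMSO stock by pin tool. Read-out: kinetic calcium fluorescence over 3 min.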
The target of experiment [18] is Androgen receptor (Homo sapiens) (UniProt P10275). The experiment is described as follows: qHTS assay to identify small molecule agonists of the androgen receptor (AR) signaling pathway in the presence of an antagonist (AID 1259381; calls by dose curve; further: nearly all actives have a fitted effect of over 15% in size). Summed up: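 MDA-kb2 cells, 3,000/well, rested 5hr at 37C/0% CO2 → nilutamide 3.0uM final or buffer → compounds, 15 conc. → 16hr at 37C → ONE-Glo, 30min RT → luminescence.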

Experiment [19] can be described thus: qHTS assay to identify small molecule agonists of the androgen receptor (AR) signaling pathway in the presence of an antagonist - cell viability counter screen (AID 1259379).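 Further: MDA-kb2 human breast cancer cells carrying an MMTV luciferase reporter; series mostly up to about 92 µM; nearly all actives have a fitted effect of over 25% in size.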 The essentials:
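Cells: MDA-kb2 (MMTV-luc, AR and GR elements), 3,000/well, 5 hr settle. Added: nilutamide 3.0uM final, then compounds (15 conc.). Incubation: 16 hr, 37C, no CO2. Read-out: CellTiter-Fluor, 1 hr, fluorescence.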

Results filed as inconclusive are left out. Activity calls are given as the source filed them. Unless noted, the call rests on the fitted dose curve; in most records, active means well fitted curve in the direction sought with a large enough effect in the repeat runs; inconclusive means weak or mixed curves; inactive means no such curve, though single readings can be large; an effect the other way counts as inactive or inconclusive.

Chain of Progesterone receptor (Homo sapiens) (P06401 whole entry, looked up): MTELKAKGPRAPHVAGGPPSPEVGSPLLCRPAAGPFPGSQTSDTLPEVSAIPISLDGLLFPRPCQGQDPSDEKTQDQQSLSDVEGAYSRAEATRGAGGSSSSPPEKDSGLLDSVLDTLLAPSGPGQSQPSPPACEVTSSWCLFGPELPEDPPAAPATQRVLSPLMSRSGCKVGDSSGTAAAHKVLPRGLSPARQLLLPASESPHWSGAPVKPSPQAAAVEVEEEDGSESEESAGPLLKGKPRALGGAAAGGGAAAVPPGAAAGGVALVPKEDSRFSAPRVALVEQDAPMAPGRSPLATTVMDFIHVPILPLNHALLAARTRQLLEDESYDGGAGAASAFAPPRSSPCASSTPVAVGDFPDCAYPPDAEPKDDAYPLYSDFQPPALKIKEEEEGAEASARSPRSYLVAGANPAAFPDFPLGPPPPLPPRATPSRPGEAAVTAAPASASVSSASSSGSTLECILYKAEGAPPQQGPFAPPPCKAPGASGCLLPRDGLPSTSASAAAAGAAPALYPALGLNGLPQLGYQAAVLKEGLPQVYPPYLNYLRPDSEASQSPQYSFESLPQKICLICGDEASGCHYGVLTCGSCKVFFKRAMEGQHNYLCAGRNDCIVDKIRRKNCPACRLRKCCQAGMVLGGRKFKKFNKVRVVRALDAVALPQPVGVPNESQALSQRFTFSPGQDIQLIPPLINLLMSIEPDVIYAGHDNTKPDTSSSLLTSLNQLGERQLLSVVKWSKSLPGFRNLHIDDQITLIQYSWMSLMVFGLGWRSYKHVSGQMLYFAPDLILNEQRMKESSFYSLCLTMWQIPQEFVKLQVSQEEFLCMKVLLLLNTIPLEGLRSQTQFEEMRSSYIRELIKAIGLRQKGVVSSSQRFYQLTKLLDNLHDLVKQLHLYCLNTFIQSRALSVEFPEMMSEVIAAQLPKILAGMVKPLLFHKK
Chain of Thyrotropin-releasing hormone receptor (Homo sapiens) (P34981 whole entry, looked up): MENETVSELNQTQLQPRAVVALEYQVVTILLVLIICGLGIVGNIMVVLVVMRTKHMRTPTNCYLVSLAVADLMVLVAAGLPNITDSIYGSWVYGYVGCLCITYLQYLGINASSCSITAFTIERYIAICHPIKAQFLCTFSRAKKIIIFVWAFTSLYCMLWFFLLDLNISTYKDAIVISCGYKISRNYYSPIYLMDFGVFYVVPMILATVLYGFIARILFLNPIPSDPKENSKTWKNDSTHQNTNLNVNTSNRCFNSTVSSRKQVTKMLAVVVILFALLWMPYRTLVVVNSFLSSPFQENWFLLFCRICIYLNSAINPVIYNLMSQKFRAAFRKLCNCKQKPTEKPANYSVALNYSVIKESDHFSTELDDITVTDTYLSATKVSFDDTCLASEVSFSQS
Chain of Estrogen receptor (Homo sapiens) (P03372 whole entry, looked up): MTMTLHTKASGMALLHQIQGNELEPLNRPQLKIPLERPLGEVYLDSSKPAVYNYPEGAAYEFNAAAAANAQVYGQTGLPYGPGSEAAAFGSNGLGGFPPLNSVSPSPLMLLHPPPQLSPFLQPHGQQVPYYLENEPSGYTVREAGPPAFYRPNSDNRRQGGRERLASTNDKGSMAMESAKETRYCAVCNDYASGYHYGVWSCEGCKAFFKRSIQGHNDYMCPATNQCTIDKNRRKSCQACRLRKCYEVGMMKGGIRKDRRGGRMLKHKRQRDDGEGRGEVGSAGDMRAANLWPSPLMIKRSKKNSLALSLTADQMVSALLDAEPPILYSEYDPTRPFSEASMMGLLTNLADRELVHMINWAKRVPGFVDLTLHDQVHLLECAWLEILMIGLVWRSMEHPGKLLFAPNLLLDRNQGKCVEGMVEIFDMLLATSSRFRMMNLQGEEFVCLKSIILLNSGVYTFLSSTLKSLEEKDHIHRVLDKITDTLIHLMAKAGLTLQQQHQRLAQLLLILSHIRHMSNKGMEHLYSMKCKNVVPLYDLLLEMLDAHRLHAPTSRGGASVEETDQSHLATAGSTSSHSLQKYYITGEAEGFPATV
Chain of Thyrotropin receptor (Homo sapiens) (P16473 whole entry, looked up): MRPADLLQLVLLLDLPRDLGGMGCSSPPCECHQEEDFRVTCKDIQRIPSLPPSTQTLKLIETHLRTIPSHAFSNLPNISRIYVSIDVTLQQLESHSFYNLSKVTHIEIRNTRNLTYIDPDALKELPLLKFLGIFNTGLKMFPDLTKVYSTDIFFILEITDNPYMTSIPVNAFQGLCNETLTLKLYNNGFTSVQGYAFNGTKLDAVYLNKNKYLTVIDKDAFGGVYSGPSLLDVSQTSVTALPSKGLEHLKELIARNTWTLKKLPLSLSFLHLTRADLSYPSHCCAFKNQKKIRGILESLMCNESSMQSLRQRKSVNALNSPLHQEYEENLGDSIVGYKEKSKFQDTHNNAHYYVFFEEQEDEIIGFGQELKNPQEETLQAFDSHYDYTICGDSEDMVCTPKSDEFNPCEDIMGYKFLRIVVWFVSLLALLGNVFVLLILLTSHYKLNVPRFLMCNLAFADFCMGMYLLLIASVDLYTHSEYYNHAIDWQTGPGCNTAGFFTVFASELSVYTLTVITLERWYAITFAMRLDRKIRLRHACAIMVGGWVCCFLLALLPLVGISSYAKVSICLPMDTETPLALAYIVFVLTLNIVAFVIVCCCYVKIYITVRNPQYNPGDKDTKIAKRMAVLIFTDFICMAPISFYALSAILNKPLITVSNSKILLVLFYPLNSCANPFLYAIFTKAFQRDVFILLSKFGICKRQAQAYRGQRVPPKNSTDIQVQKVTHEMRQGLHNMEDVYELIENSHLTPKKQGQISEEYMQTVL
Chain of Androgen receptor (Homo sapiens) (P10275 whole entry, looked up): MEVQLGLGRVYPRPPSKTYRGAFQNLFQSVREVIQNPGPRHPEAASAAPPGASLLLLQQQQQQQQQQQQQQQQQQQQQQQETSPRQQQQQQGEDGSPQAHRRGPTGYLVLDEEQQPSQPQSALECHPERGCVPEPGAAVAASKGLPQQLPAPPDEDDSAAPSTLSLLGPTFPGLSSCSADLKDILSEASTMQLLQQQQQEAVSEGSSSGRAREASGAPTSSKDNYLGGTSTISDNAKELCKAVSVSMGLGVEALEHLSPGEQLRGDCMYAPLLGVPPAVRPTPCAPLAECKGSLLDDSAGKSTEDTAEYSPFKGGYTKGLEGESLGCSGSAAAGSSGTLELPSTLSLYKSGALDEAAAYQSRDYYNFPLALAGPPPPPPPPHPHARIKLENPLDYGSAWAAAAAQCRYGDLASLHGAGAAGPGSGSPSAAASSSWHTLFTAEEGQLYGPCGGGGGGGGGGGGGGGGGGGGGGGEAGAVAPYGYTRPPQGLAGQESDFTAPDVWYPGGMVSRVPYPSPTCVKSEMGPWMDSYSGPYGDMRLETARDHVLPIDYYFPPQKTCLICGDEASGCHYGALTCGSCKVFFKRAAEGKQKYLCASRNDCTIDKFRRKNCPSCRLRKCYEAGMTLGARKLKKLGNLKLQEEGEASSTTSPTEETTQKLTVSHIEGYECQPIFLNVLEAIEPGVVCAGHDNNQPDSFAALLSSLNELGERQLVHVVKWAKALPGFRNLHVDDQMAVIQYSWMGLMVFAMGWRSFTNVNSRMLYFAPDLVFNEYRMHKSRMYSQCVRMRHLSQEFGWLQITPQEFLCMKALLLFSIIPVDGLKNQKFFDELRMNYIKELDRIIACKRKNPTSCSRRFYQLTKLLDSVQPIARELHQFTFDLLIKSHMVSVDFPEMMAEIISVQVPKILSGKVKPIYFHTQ

In the case of `CC(C)(C)C(O)/C(=C\c1ccc(Cl)cc1Cl)n1cncn1` (stereo not given), the Potency in experiment [1] and in experiment [6] was 74 µM (active) each time. For the same compound, the Potency entry in [2], in experiment [3] and in experiment [4] was “inactive” each time. The compound was called inactive in experiment [5].
Take `Clc1ccc(CCC(Cn2ccnc2)Sc2c(Cl)cccc2Cl)cc1` (stereo not given): the Potency in experiment [1] is 29.8 µM (active); in experiment [7], 33.5 µM (active); in experiment [11], 11.9 µM (active); in [12], 21.1 µM (active). Further, the outcome in experiment [8] was inactive. Also, the Potency result in experiment [9], in [10], in [3], in [4] and in experiment [13] was “inactive” each time.
With `CSCCCN=C=S`, the Potency entry in experiment [1], in experiment [7], in [9], in [10], in experiment [14] and in [15] was “inactive” each time. The Potency result in experiment [11], in [12], in experiment [3], in [4], in [16] and in [17] was “inactive” each time. The Potency entry in experiment [6] and in [13] was “inactive” in each case. For the same compound, the result in experiment [5] was inactive.
As to `Oc1cc(Cl)c(Cl)c(Cl)c1`, the Potency in [1] is 25.9 µM (active); in experiment [15], 13 µM (active); in experiment [6], 51.7 µM (active). In addition, the Potency entry in [18], in experiment [2], in experiment [9], in experiment [11], in experiment [3] and in experiment [16] was “inactive” in each case. Further, the Potency entry in [17] and in [13] was “inactive” each time. The outcome in experiment [8] and in [5] was inactive.
As to `Cc1c(Cl)c(=O)oc2cc(OP(=O)(OCCCl)OCCCl)ccc12`, the Potency result in [1], in experiment [7], in experiment [2], in experiment [9], in [10] and in experiment [14] was “inactive” throughout. In addition, the Potency result in [3], in [4], in experiment [6] and in [13] was “inactive” throughout. The outcome in experiment [8] was inactive. Further, the Potency in experiment [15] is 7.5 µM (active).
As for `CC(C)(C)C(O)C(Oc1ccc(-c2ccccc2)cc1)n1cncn1` (stereo not given), the Potency result in [18], in experiment [2], in experiment [9], in experiment [10], in experiment [3] and in [4] was “inactive” each time. Further, the Potency entry in [16], in experiment [17] and in experiment [13] was “inactive” in each case. Further, the Potency in experiment [15] and in experiment [6] was 61.1 µM (active) in each case. Also, the outcome in [5] was inactive.
Turning to `[Hg+2].[I-].[I-]`, the Potency in experiment [1] was 5.45 µM (active); in [7] it was 6.86 µM (active); in experiment [9] it was 43.3 µM (active); in experiment [10] it was 61.1 µM (active); in experiment [11], 6.11 µM (active); in experiment [12] it was 5.45 µM (active). Further, the Potency in [3] was 49 µM (active); in experiment [4] it was 54.9 µM (active); in [6], 48.6 µM (active). The Potency result in experiment [2] and in experiment [13] was “inactive” each time.
As to `O=C(O)c1cc[c]([Hg][Cl])cc1`, the Potency entry in experiment [19], in [2], in experiment [9], in [10], in [3] and in experiment [4] was “inactive” throughout. The Potency result in experiment [16], in experiment [17] and in experiment [13] was “inactive” each time. Moreover, the result in experiment [8] was inactive. Further, the figures for the Potency in [15] and in experiment [6] were 15.4 µM (active) and 68.6 µM (active), respectively.
Take `CC(C)(O)c1cnn2c(-c3ccc(F)c(-c4c(F)cccc4C#N)c3)cnc2n1`: in experiment [1], the Potency was 27.3 µM (active). In addition, the Potency result in experiment [18], in experiment [7], in experiment [9], in experiment [10], in experiment [3] and in experiment [4] was “inactive” throughout. The Potency entry in experiment [13] is “inactive”. Besides, the compound was called inactive in experiment [8].
For `CCCN(CCC)CCc1c[nH]c2ccccc12`, the Potency entry in [19], in experiment [2], in experiment [9], in [10], in [14] and in experiment [3] was “inactive” throughout. Moreover, the Potency entry in experiment [4], in experiment [17] and in experiment [13] was “inactive” in each case. In addition, the call in experiment [5] was inactive.
For `ClC(Cl)=C(c1ccc(Cl)cc1)c1ccc(Cl)cc1`, the Potency result in experiment [19], in experiment [2], in experiment [10], in experiment [14], in [11] and in [3] was “inactive” throughout. Besides, the Potency entry in experiment [4], in [16], in experiment [17], in experiment [6] and in experiment [13] was “inactive” each time. Further, the Potency in experiment [9] was 28 µM (active); in experiment [15] it was 6.26 µM (active); in experiment [12], 61.1 µM (active). In experiment [5], the call was inactive.

(Values after PubChem BioAssay (Tox21).)
